{"source": "PubChem BioAssay"}
{"target": "Calmodulin-1 (Homo sapiens) (UniProt P0DP23)", "assay": "small molecules binding Ca-loaded calmodulin-1 – biochemical, small-molecule microarray, Cy5-labelled CALM1, plus calcium, artefact control for SMM control-protein annotation, profiling panel (AID 1112);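 also: score merges spot fluorescence with signal to noise from triplicate slides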", "details": "Cy5-CALM1 binding fluorescence, higher = more signal"}
{"smiles": "CCOC(=O)C[C@H]1[C@H](OC(=O)c2ccccc2-c2ccccc2)[C@@H](NC(=O)c2ccccc2)c2cc(OCCCO)ccc2N1C(=O)Cc1ccc(OC)cc1", "composite z-score": -0.641}
{"smiles": "C=CCC(OC(C)=O)[C@@H]1[C@@H](N(Cc2ccc(-c3cccc(C(F)(F)F)c3)o2)C(=O)c2cccc3ccccc23)c2cc(OCCCO)ccc2N1C(=O)c1ccc(-c2ccccc2)cc1", "note": "(some centres undefined)", "composite z-score": 0.219}
{"smiles": "C[C@H]1ON(c2ccccc2)[C@@H](c2ccccc2)[C@@H]1C(=O)N1C(=O)OC[C@@H]1c1ccccc1", "composite z-score": -0.162}
{"smiles": "COCCOC(=O)N1C(=O)[C@@]2(c3cc(C#CCNC(N)=O)ccc31)[C@H](C(N)=O)[C@H]1C(=O)O[C@H](c3ccccc3)[C@H](c3ccccc3)N1[C@@H]2c1ccc(OCCO)cc1", "composite z-score": 0.257}
{"smiles": "CCCC=C(CCC)[C@@H](NS(=O)(=O)c1cccc2cccnc12)c1ccc(C(=O)OC)cc1", "composite z-score": -0.2}
{"smiles": "CCOC(=O)C1=CC[C@@H](c2ccccc2)N(S(=O)(=O)c2ccc(C)cc2)[C@H]1C=C(C)C", "composite z-score": -0.0374}
{"smiles": "C#CCNS(=O)(=O)N(C)C", "composite z-score": -0.687}
{"smiles": "O=C1O[C@H](c2ccccc2)[C@H](c2ccccc2)N2[C@H]1[C@@H](C(=O)N1CCN(c3ncccn3)CC1)[C@]1(C(=O)Nc3ccc(C#CCCO)cc31)[C@H]2c1ccc(OCCO)cc1", "composite z-score": -0.188}
{"smiles": "COCCOC(=O)N1C(=O)[C@@]2(c3cc(C#CC4(O)CCCCCC4)ccc31)[C@H](C(=O)N1CCN(c3ncccn3)CC1)[C@H]1C(=O)O[C@H](c3ccccc3)[C@H](c3ccccc3)N1[C@@H]2c1ccc(O)cc1", "composite z-score": 1.05}
